From PubChem
DT40 TDP1 CPT: qHTS for Inhibitors of human tyrosyl-DNA phosphodiesterase 1 (TDP1): qHTS in cells in presence of CPT. Potency, µM (titrated, usually from 46.2 µM), for inactives: at the highest dose activity change, negative = growth inhibition, actives largely listed as inhibitors. hit rate 12% among 420,000. chicken DT40 Tdp1-/-;hTDP1 cells + 20 nM CPT, ATP luminescence, 48 h; also: potency is read from the fitted curve at half-maximal effect; nearly all actives have a fitted effect of over 55% in size
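Chicken DT40 Tdp1-/- cells complemented with human TDP1, 400 cells/well, exposed to compounds plus 20 nM camptothecin for at least 48 h at 37 C; viability read as ATP content by CellTiter-Glo luminescence.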
HT1080 IDH1KD tx: qHTS for induction of synthetic lethality in tumor cells producing 2HG: qHTS for the HT-1080-IDH1KD cell line; hit rate 2% among 360,000; Potency, µM (series often up to 46.1 µM), for inactives: at the highest dose activity, negative = toxicity, most hits filed as cytotoxic; HT-1080 IDH1 knockdown viability, ATP luminescence, 48 h;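 also: potency is read from the fitted curve at half-maximal effect; 0% = DMSO wells and -100% = cell-free medium wells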
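Luminescent ATP read-out (CellTiter-Glo, 10 min at room temperature) after 48 h compound exposure at 37 °C gave viability of IDH1-knockdown HT-1080 cells. Activity was normalised to DMSO and cell-free wells, then fitted as concentration-response curves.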
IL1B secr inh: qHTS for Inhibitors of Inflammasome Signaling: IL-1-beta AlphaLISA Primary Screen; THP-1 LPS/ATP IL-1B secretion, AlphaLISA, 16 h; active compounds read low; activity change, % at 57.5 µM; hit rate 4.7% among 360,000; AID 743279, 2014; in the data active = activity change below about -50%; inconclusive = mostly about -30% to -49%
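THP-1 cells pretreated 1 hr with compounds (up to 57.5 uM final), then stimulated with LPS (250 ng/mL final) plus ATP (1.25 mM final); secreted IL-1B measured by AlphaLISA after 16 hr, decreased signal indicating inhibition.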
TDP1 cell noCPT: qHTS for Inhibitors of human tyrosyl-DNA phosphodiesterase 1 (TDP1): qHTS in cells in absence of CPT; Potency, µM (titrated, usually from 46.2 µM), for the others: at the top dose activity change, negative = growth inhibition, hits mostly inhibitors; hit rate 15% among 420,000; DT40 Tdp1-/- hTDP1 cells, no CPT, ATP luminescence, 48 h; also: potency is read from the fitted curve at half-maximal effect; nearly all actives have a fitted effect of over 55% in size
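Readout: luminescence from CellTiter-Glo after 30 min in the dark at RT. Cells: DT40 Tdp1-/- with stable hTDP1, 400/well. Exposure: compounds alone, ≥48 hr, 37 °C.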
HT1080NT lethal: qHTS for induction of synthetic lethality in tumor cells producing 2HG: qHTS for the HT-1080-NT fibrosarcoma cell line | HT-1080-NT fibrosarcoma viability, CellTiter-Glo ATP luminescence, 48 h | Potency, µM (top dose mostly 46.1 µM), inactives show at the highest dose activity, negative = less viability, usual class: cytotoxic | hit rate 1.6% among 360,000 | AID 686970, 2013;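 also: NT is the 2HG producing partner of a matched IDH1 knockdown line; potency is read from the fitted curve at half-maximal effect; 0% = DMSO-treated cells and -100% = media-only wells without cells; nearly all actives have a fitted effect of over 55% in size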
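Viability by CellTiter-Glo luminescence after 48 h compound exposure at 37C of HT-1080-NT cells (750/well, RPMI, 5% FBS). % activity scaled between DMSO wells and medium-only wells, then curve-fitted and categorized by curve class.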
12-LOX inh: Primary qHTS assay for inhibitors of human arachidonate 12S-lipoxygenase (ALOX12): Round 2. Polyunsaturated fatty acid lipoxygenase ALOX12 (Homo sapiens), P18054. purified 12hLO, xylenol orange hydroperoxide absorbance. Potency, µM (top dose mostly 108 µM), without a hit: at the highest dose activity change, negative = inhibition, actives largely listed as inhibitors. hit rate 1.1% among 580,000; also: potency is read from the fitted curve at half-maximal effect
Target sequence (P18054 whole entry, looked up): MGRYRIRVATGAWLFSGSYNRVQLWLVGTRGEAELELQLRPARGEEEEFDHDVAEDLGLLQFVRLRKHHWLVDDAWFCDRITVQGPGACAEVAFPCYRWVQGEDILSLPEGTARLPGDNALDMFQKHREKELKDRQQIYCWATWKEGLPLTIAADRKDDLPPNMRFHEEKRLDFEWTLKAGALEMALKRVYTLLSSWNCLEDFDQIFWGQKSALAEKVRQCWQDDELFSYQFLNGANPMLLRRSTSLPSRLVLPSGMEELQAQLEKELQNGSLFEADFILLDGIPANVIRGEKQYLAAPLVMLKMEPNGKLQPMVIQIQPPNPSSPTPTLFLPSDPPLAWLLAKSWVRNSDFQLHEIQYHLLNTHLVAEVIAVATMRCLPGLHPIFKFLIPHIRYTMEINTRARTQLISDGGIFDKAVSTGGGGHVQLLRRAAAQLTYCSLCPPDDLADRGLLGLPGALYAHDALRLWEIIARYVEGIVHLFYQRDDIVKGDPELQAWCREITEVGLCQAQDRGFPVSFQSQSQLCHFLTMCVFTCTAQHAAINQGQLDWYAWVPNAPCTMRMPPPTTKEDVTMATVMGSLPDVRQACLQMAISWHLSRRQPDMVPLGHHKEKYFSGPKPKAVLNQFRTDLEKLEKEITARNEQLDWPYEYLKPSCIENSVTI
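Hydroperoxide product was detected by ferrous iron/xylenol orange as the 573 to 405 nm absorbance ratio. Arachidonic acid at 40 uM (final) was turned over for 30 min at room temperature by 150 nM human 12hLO, pH 7.0 Hepes buffer, after 15 min compound preincubation.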
* = called active by the depositor; i = inactive; ? = inconclusive; . = no result given; ! = a repeat was not active; [ ] = remark or other dose. The sample as a whole holds a higher share of hits than the screen did. Unless noted, calls follow the shape of the dose curve; as a rule, active = well fitted curve in the direction sought with a large enough effect; inconclusive = small, poorly fitted or top-dose-only effect, or another doubt; inactive = no such curve, though single readings can be large; an effect the other way counts as inactive or inconclusive. Unless noted, % is scaled to controls: 0 for no effect and ±100 for the full control effect.

SMILES	DT40 TDP1 CPT	HT1080 IDH1KD tx	IL1B secr inh	TDP1 cell noCPT	HT1080NT lethal	12-LOX inh
COC(=O)C1C(=O)CC(C)(O)C(C(=O)OC)C1c1cccc(Br)c1 (stereo not given)	.	.	.	.	.	2%
CCN1CCN(S(=O)(=O)c2ccc(Oc3ccccc3OC)cc2)CC1	-16%	-14%	-16	23µM*	-11%	?
CC1CCN(S(=O)(=O)c2nnc(NC(=O)c3cccc(Cl)c3)s2)CC1	13µM*	4%	23	21µM*	2%	14%
COc1ccccc1OCC(=O)N/N=C/c1cccc2cccnc12	?	-14%	i	21µM*	-4%	?
O=C1N(C2CCOCC2)C[C@H]2CN(S(=O)(=O)c3ccccc3)CCN12	.	.	.	.	.	4%[176 µM]
O=C(Nc1ccc2nc(SCC(=O)N3CCCC3)sc2c1)c1cccc(Br)c1	?	.	.	16µM*	.	?
Cc1nc(CN2CCCC(c3[nH]ncc3Cc3ccccc3)C2)co1 (stereo not given)	.	.	.	.	.	159%
O=C(N/N=C/c1cccc2ccccc12)c1ccccc1Cl	-7%	-18%	-51*	-4%	-11%	?
CN(C)CCCNC(=O)CC1C[C@H](C(=O)N2CCCCC2)[C@@]2(CCc3ccccc3)c3[nH]c4ccccc4c3CCN2C1=O (stereo not given in full)	21µM*	9%	?	13µM*	7%	?
COc1cc2ccccc2cc1C(=O)N(CCN(C)C)c1nc2c(C)cccc2s1	16µM*	?	-61*	23µM*	?	?
CCOc1ccccc1CNC(=O)C1=C(C)C(=O)OC12CCN(C(C)=O)CC2	4%	.	.	-10%	.	-10%
CCOC(=O)C1=C(CNCCc2ccc(Cl)cc2)NC(=O)NC1c1ccc2c(c1)OCO2 (stereo not given)	?	?	?	?	?	0%
CN1CCN(C2=C(Cl)C(=O)c3ccccc3C2=O)CC1	2.3µM*	?	-104*	2.6µM*	?	?
O=C1CCN(C(=O)C2CCN(C(=O)COc3ccc(F)cc3)CC2)CCCCCCN1	.	.	.	.	.	15%
Nc1ccccc1SC(CC(=O)c1ccccc1)c1ccccc1 (stereo not given)	?	?	-12	13µM*	?	.
CCOc1cc(CNc2ccc(Br)cc2)cc(Br)c1OCC(=O)NC(C)(C)C	21µM*	?	-26	?	?	-5%
CCCCn1c(C2CCCCC2)nc2cc3[nH]c(=O)c(C(C)C)nc3cc21	?	-2%	24	?	-4%	4%
Cc1cc(Br)cc2c1N(Cc1ccccc1OC(C)C)C(=O)C2=O	21µM*	.	.	4.1µM*	.	4.5µM*!
COc1cc(CNC(=O)CC2Sc3ccccc3NC2=O)ccn1 (stereo not given)	.	.	.	.	.	-5%
COc1cccc(/C=N/NC(=O)Cn2nc(C)c([N+](=O)[O-])c2C)c1O	5.8µM*	18µM*	53	5.8µM*	?	-11%
CCCCCOc1ccc(C(=O)NCC2(c3ccccc3)CCOCC2)cc1	?	?	-25	?	-5%	-19%
Cc1cccc(CSCCNC(=S)Nc2ccccc2)c1	?	-11%	?	18µM*	-10%	?
COC(=O)C1=C(C)N(c2cccc(C)c2)C(=S)NC1c1ccc(-n2ccnc2)cc1 (stereo not given)	.	.	.	.	.	40µM*
COc1cccc(/C=N/N2C(=O)CSC2=S)c1O	?	7%	-7	?	-1%	35µM*
CCc1ccc(OCC(=O)Nc2ccc3nsnc3c2)cc1	.	.	.	.	.	11%
Cc1cnn(CCC(=O)N2C[C@@H](CO)[C@H](c3ccncc3)C2)c1	.	.	.	.	.	9%
